In PubChem BioAssay (NCI) one finds growth data, which are given here for 16 molecules.

Compounds without any hit were thinned out: in the full panel of roughly 83,000, 20% have a hit.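 Percent growth is the endpoint: 0 to 100 indicates growth inhibition (40 means 60% inhibition), 0 means no net growth, and negative values indicate cell death.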 A number with no mark means an inactive call. Activity calls are given as the source filed them. Rule for the calls: active = growth percent below 10; inactive = the rest.

Common to all, as to experiment: NCI-60 one-dose screen, 48 h (100 = growth as untreated, 0 = no growth, -100 = all killed)
The test system of one assay is DU-145 prostate. Conditions: 10 µM unless noted.
The next assay relates to K-562 leukemia. Conditions: 10 µM unless noted.
The test system of another assay is MALME-3M melanoma. Conditions: 10 µM unless noted.
The test system of the next assay is MDA-MB-231 breast. Conditions: 10 µM unless noted.
A further assay has as its system SF-268 CNS. The conditions noted are these: 10 µM unless noted.
A further assay deals with SF-295 CNS. Conditions: 10 µM unless noted.
The subject of the next assay is SF-539 CNS. The conditions noted are these: 10 µM unless noted.
The next assay has as its system UACC-257 melanoma. The conditions noted are these: 10 µM.
The test system of the next assay is M14 melanoma. The conditions noted are these: 10 µM unless noted.

Consider `CC(=O)Nc1nc(C(=O)N2N=C(C)/C(=C/c3ccccc3)C2=O)cs1`, for which the growth was 111% in the assay on DU-145 prostate; 98.4% in the assay with K-562 leukemia; 96.8% in the assay with MALME-3M melanoma; 113% with MDA-MB-231 breast; 105% in the assay with SF-268 CNS; 108% with SF-295 CNS. Moreover, the growth in the assay on SF-539 CNS was 97.2%; in the assay with UACC-257 melanoma, 104%; in the assay with M14 melanoma, 95.2%.

Consider `CCc1cccc(C)c1NC(=O)c1sc2nc3c(cc2c1N)C(=O)CCC3`, for which the growth with DU-145 prostate is 14.2%; with K-562 leukemia, 8.64% (active); in the assay on MALME-3M melanoma, 45.1%; in the assay on MDA-MB-231 breast, 31%; with SF-268 CNS, 42.7%; with SF-295 CNS, 10.8%. In addition, the growth with SF-539 CNS is -14.4% (active); with UACC-257 melanoma it was 66.6%; in the assay with M14 melanoma, 12.5%.

With `O=c1[nH]c(-c2cn(-c3ccc(Cl)cc3)nn2)nc2ccccc12`, the growth with DU-145 prostate is 94.6%; with K-562 leukemia it was 96.6%; with MALME-3M melanoma it was 59%; with MDA-MB-231 breast it was 74.9%; in the assay with SF-268 CNS, 77.9%; in the assay on SF-295 CNS it was 83.6%. The growth with SF-539 CNS is 48.2%; with UACC-257 melanoma, 77.9%; in the assay with M14 melanoma, 91.4%.

Regarding `Nc1nc(Cl)c2c(ncn2Cc2ccc(CCl)cc2)n1`, the growth was 86.5% in the assay with DU-145 prostate; 117% in the assay with K-562 leukemia; 94.6% with MALME-3M melanoma; 88.2% with MDA-MB-231 breast; 91.1% in the assay on SF-268 CNS; 52.8% in the assay on SF-295 CNS. Besides, the growth in the assay with SF-539 CNS was 82.5%; with M14 melanoma it was 97.2%.

For the molecule `COc1cccc(NC(=O)Cn2cc3c(=O)oc4ccccc4c3n2)c1`, the growth in the assay with DU-145 prostate was 103%; in the assay with K-562 leukemia, 103%; with MALME-3M melanoma, 103%; in the assay with MDA-MB-231 breast, 96.6%; with SF-268 CNS, 103%; in the assay on SF-295 CNS it was 97.2%. Moreover, the growth with SF-539 CNS was 102%; in the assay with UACC-257 melanoma, 101%; in the assay with M14 melanoma it was 101%.

With `O=Nc1c(-c2c(O)[nH]c3ccc([N+](=O)[O-])cc23)[nH]c2ccc(O)cc12`, the growth is 6.72% (active) in the assay on DU-145 prostate; 20.9% in the assay on K-562 leukemia; 11.7% with MALME-3M melanoma; 25.4% with MDA-MB-231 breast; 6.5% (active) with SF-268 CNS; 20.9% in the assay on SF-295 CNS. Moreover, the growth is -34.1% (active) in the assay with SF-539 CNS, 9.29% (active) with UACC-257 melanoma and 11.4% in the assay on M14 melanoma.

Regarding `COc1cc2oc(-c3cccc(NC(=O)Nc4ccc5c(c4)OCO5)c3)cc(=O)c2c(OC)c1OC`, the growth was 65.4% in the assay with DU-145 prostate; 41.9% in the assay with K-562 leukemia; 75.7% in the assay on MALME-3M melanoma; 61.3% in the assay on MDA-MB-231 breast; 75.6% with SF-268 CNS; 60% with SF-295 CNS. The growth is 81.8% in the assay on SF-539 CNS and -9.91% (active) with M14 melanoma.

Turning to `CC(C)C(C(=O)CCN(C)C)c1ccc(Cl)cc1` (stereo unspecified), the growth in the assay on DU-145 prostate was 88.6%; in the assay on K-562 leukemia, 96.7%; in the assay on MALME-3M melanoma, -90.7% (active); in the assay with MDA-MB-231 breast, 101%; in the assay on SF-268 CNS it was 100%; with SF-295 CNS, 106%. In addition, the growth is 103% in the assay on SF-539 CNS and 92.5% with M14 melanoma.

Turning to `CSc1ccccc1C#C/C=C\C#Cc1ccccc1N1CCCCC1=O`, the growth is 107% in the assay with DU-145 prostate; 143% in the assay with K-562 leukemia; 89.2% in the assay on MALME-3M melanoma; 90.8% in the assay with MDA-MB-231 breast; 101% in the assay with SF-268 CNS; 111% with SF-295 CNS. In addition, the growth with SF-539 CNS is 93.4%; in the assay on M14 melanoma, 104%.

In the case of `Nc1c(C(=O)Nc2cccc(Cl)c2Cl)sc2nc3c(cc12)C(=O)CCC3`, the growth in the assay with DU-145 prostate was 96.2%; in the assay on K-562 leukemia it was 42.1%; in the assay with MALME-3M melanoma, 68.6%; in the assay with MDA-MB-231 breast, 71.8%; with SF-268 CNS, 103%; with SF-295 CNS, 35.8%. Further, the growth in the assay with SF-539 CNS was 105%; with UACC-257 melanoma, 76.9%; in the assay on M14 melanoma it was 80.8%.

For `COc1ccc(/C=C2\C(=O)N(C(=O)c3csc(NC(C)=O)n3)N=C2C)cc1`, the growth with DU-145 prostate is 108%; in the assay with K-562 leukemia it was 95.3%; in the assay with MALME-3M melanoma, 90.5%; in the assay on MDA-MB-231 breast it was 105%; in the assay with SF-268 CNS it was 99.1%; with SF-295 CNS it was 105%. The results for the growth with SF-539 CNS, in the assay with UACC-257 melanoma and in the assay on M14 melanoma were 104%, 89.2% and 98.7%, respectively.

Turning to `O=C1CCCCC=C1C[N+](=O)[O-]`, the growth was 106% with DU-145 prostate; 27.8% in the assay on K-562 leukemia; 73.2% with MALME-3M melanoma; 107% with MDA-MB-231 breast; 94.2% with SF-268 CNS; 97.7% in the assay on SF-295 CNS. For the same molecule, the growth in the assay on SF-539 CNS was 101%; in the assay on M14 melanoma, 91.3%.

Turning to `CC[C@H](C)[C@@H]1NC(=O)[C@H]([C@@H](C)O)NC(=O)C(Cc2ccccc2)NC(=O)[C@@H]2CCCN2C(=O)C(C(C)C)NC(=O)C(Cc2ccccc2)NC(=O)CNC(=O)[C@@H]2CCCN2C1=O` (stereo partly specified), the growth with DU-145 prostate was 83.6%; in the assay on K-562 leukemia it was 20.9%; with MALME-3M melanoma, 64%; with MDA-MB-231 breast, 26.4%; in the assay with SF-268 CNS, 72.8%; in the assay on SF-295 CNS, 74.2%. Further, the results for the growth in the assay with SF-539 CNS, in the assay on UACC-257 melanoma and in the assay with M14 melanoma were 83.2%, 60.7% and 22.2%, respectively.

Take `Clc1nc(Cl)c2ncn(C/C=C/Cn3cnc4c(Cl)nc(Cl)nc43)c2n1`: the growth in the assay with DU-145 prostate was 44.2%; in the assay with K-562 leukemia, 17.4%; with MALME-3M melanoma it was 111%; in the assay with MDA-MB-231 breast, 96.4%; in the assay with SF-268 CNS, 62.3%; with SF-295 CNS, 60.4%. Also, the growth in the assay with SF-539 CNS was 46.8%; in the assay with M14 melanoma, 101%.

For the molecule `C#CCN1C(=O)/C(=c2\sc3n(c2=O)C2C(NN=3)N(CC)C(=O)N2CC)c2ccccc21` (stereo unspecified), the growth with DU-145 prostate is 14.8%; with K-562 leukemia, 7.6% (active); with MALME-3M melanoma it was 43.6%; with MDA-MB-231 breast, 21%; in the assay on SF-268 CNS, 50%; in the assay with SF-295 CNS it was -13% (active). Further, the results for the growth in the assay with SF-539 CNS and with M14 melanoma were -39.7% (active) and 26.1%, respectively.

`Cc1oc2nc[nH]c(=O)c2c1C(=O)/C=C/c1ccc(Cl)cc1`: the growth in the assay on DU-145 prostate was 6.76% (active); in the assay with K-562 leukemia, -63.2% (active); in the assay on MALME-3M melanoma, 71%; in the assay with MDA-MB-231 breast it was 22.3%; in the assay with SF-268 CNS it was 50.1%; with SF-295 CNS it was 77%. The results for the growth in the assay on SF-539 CNS and in the assay on M14 melanoma were 14.5% and 82.3%, respectively.
